# From PubChem
# A488 fluor: A488 region autofluorescence; max dye equivalency, M; compound autofluorescence, A488 spectral region, dye equivalency; Compound Type: qHTS ECL - MLSMR; AID 591; 59,000 tested, 0.1% active
#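 Intrinsic compound fluorescence is measured in 100 mM Tris buffer at pH 8.0 following 15 min incubation at room temperature. Intensities at 480 nm excitation/540 nm emission are calibrated to an on-plate A488 concentration series, giving dye-equivalent concentrations.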
# Fluorescein fluor: compound autofluorescence in fluorescein spectral region; max fluorescein-equivalent concentration, M; Compound autofluorescence, 480/540 nm, fluorescein-equivalent; hits give high values; 59,000 tested, 0.91% active; in the data active = max fluorescein-equivalent concentration above about 10 nM; inconclusive = between about 1.1 nM and that limit
#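 Fluorescein stocks ranging 3 mM down to 300 nM, plus DMSO blanks, were pinned alongside compounds to build a per-plate standard curve. Buffer: 100 mM Tris, pH 8.0. Incubation 15 min, room temperature; filters 480/540 nm.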
# TexasRed autofl: compound fluoresces in the Texas Red spectral region | Compound fluorescence, Texas Red channel, 547/618 nm; hits give high values | max dye-equivalent concentration, M | 59,000 tested, 0.06% active; in the data active = max dye-equivalent concentration above about 10 nM; inconclusive = between about 1.1 nM and that limit
#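 Spectral interference profiling: each compound concentration's relative fluorescence, read with a 547 nm excitation and 618 nm emission filter pair, was normalized to a per-plate Texas Red standard curve.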
# Resorufin autofl: resorufin region autofluorescence; 59,000 tested, 0.04% active; max dye-equivalent concentration, M; Compound fluorescence, resorufin region 547/598 nm, buffer; hits give high values; AID 588
#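 Intrinsic fluorescence profiled in the resorufin window (ex 547 nm, em 598 nm) after 15 min at room temperature in pH 8.0 Tris buffer (100 mM); responses normalized against a six-point resorufin standard series as dye-equivalent concentration.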
# Rhodamine fluor: compound autofluorescence in rhodamine spectral region | Rhodamine-region fluorescence, 547/598 nm, Tris buffer; hits give high values | max dye-equivalent concentration, M | 59,000 tested, 0.05% active; in the data active = max dye-equivalent concentration above about 11 nM; inconclusive = between about 1.1 nM and that limit
#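 Read-out is relative fluorescence at 547 nm excitation and 598 nm emission, expressed as dye-equivalent concentration using rhodamine standards on every plate. Each compound was profiled across a concentration series after 15 min in 100 mM Tris, pH 8.0.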
# A647 autofl: compound fluoresces in the A647 spectral region | Compound fluorescence, A647 channel (570/671 nm), Tris buffer | max dye-equivalent concentration, M | 59,000 tested, under 10 active | AID 592;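 also: values scaled relative to a standard on each plate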
#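 Fluorescence read (570 nm ex, 671 nm em) after 15 min RT incubation of compounds in 100 mM Tris buffer, pH 8.0; values expressed as dye-equivalent concentration against a six-point A647 standard series on each plate.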
# The depositor's hits bear a star; i = inactive; ? = inconclusive. Shown are actives, neighbours in structure and some others; about 0.9% of the full set was active somewhere. Unless noted, no rule for the calls is given here.
SMILES,A488 fluor,Fluorescein fluor,TexasRed autofl,Resorufin autofl,Rhodamine fluor,A647 autofl
CC1(C)CCC[C@@]2(C)[C@@H]1CC[C@]1(C)OC(=O)C[C@@H]21,i,i,i,i,i,1e-09
O=c1oc2c(CN3CCCCC3)c(O)ccc2cc1-c1nc2ccccc2[nH]1,1.4e-07M*,2.8e-06M*,i,i,i,1e-09
CCOc1ccc(C2C=C(c3ccccc3)Nc3ncnn32)cc1 (stereo not given),i,1.3e-08M*,i,i,i,1.1e-09
CCNc1ncc2nc(C)c(=O)n(CCc3ccccc3)c2n1,i,i,?,i,i,1.7e-09
COc1cccc(Cn2c(N)c(C#N)c3nc4ccccc4nc32)c1OC,i,1.3e-08M*,i,i,i,3.2e-08
c1cncc(-c2cncnc2NC2CCNCC2)c1,i,1.4e-08M*,i,i,i,3.7e-08
O=c1cc(-c2cccc(O)c2O)oc2ccccc12,i,i,i,i,i,1e-09
CCn1c(CSc2nnc(-c3cccnc3)n2-c2ccccc2C)nc2cc(C(=O)O)ccc21,i,?,4.2e-07M*,2.2e-07M*,2.6e-07M*,?
CN[C@@H]1[C@H](O)[C@H](NC)[C@@H]2O[C@]3(O)C(=O)C[C@@H](C)O[C@H]3O[C@@H]2[C@H]1O,i,i,i,i,i,2.3e-08
N#CC(C#N)=CNCCN1CCN(C=C(C#N)C#N)CC1,i,?,?,i,i,1e-09
COc1cccc2cc(C(=O)N3CCc4ccccc43)c(=O)oc12,i,i,i,i,i,1.2e-08
CCOC(=O)C1CCN(c2nc3ccccc3nc2C(C#N)C(=O)OC(C)COC)CC1 (stereo not given),i,?,i,i,i,1.5e-09
O=C(O)c1ccc2c(c1)NC(=O)C(N1CCCC1)S2 (stereo not given),i,1.1e-08M*,i,i,i,4.1e-08
Cc1ccc(C2C(C#N)=C(N)SC(N)=C2C#N)cc1,i,2.3e-08M*,i,i,i,4.6e-08
O=c1c(-c2ccc(F)c(F)c2)nc2cncnc2n1Cc1ccccc1,i,?,i,i,i,3.3e-08
CCCN1CC=C2C(C#N)=C(N)C(C#N)(C#N)C(c3cccc(OC)c3OC)C2C1 (stereo not given),?,5.3e-08M*,i,i,i,3.1e-09
C=C1C(=O)O[C@H]2C[C@@]3(C)CCCC(=C)[C@@H]3C[C@H]12,i,i,?,i,i,5.2e-09
Clc1ccc(CN2CCCN(Cc3ccc(Cl)cc3)C2c2cc3ccccc3c3ccccc23)cc1,i,1.2e-08M*,i,i,i,3.5e-09
N#CC(C(=O)NCCc1ccccc1)c1nc2ccccc2nc1N1CCCCC1 (stereo not given),?,1.2e-07M*,i,i,i,3.9e-09
Cc1ccc(S(=O)(=O)N2CCC(C(=O)Nc3nnc(C4CCCC4)s3)CC2)cc1,i,1.2e-08M*,i,i,i,1.1e-09
COc1ccc2nc(N3CCC(O)CC3)c(C#N)cc2c1,i,2.3e-08M*,i,i,i,1e-09
CCCOc1ccc(/C=c2\sc3nc(-c4ccco4)nn3c2=O)cc1OCC,?,3.2e-08M*,i,i,i,1.5e-08
C=C1c2c(Cl)ccc(O)c2C(O)=C2C(=O)[C@@]3(O)C(O)=C(C(N)=O)C(=O)[C@@H](N(C)C)[C@@H]3[C@@H](O)[C@H]12,i,?,i,i,i,7.1e-09
N#CC(C(=O)NCc1ccccc1)c1nc2ccccc2nc1N1CCCC1 (stereo not given),2.2e-08M*,3.9e-07M*,i,i,i,2.6e-09
O=C(CCN1C(=O)C2CC=C(Cl)CC2C1=O)N1CCCCC1 (stereo not given),?,2.9e-08M*,i,i,i,2.3e-08
COc1cccc(C2=CC(c3ccccc3)n3ncnc3N2)c1 (stereo not given),i,?,i,i,i,6.1e-09
Cc1nc(NCc2ccco2)c2c3c(sc2n1)CCC3,i,i,i,i,i,1.4e-08
COc1ccc(C(=O)Nc2nc(-c3cccs3)cs2)cc1,i,?,i,i,i,1.8e-08
